Molecules are shown by their SMILES. Records with an inconclusive call do not appear. Active and inactive are the calls of the source. How the source made its calls, unless noted: active means hit-call score of the fitted dose curve at least 0.9, where 1 is the maximum; inactive means score below 0.9.

Assay [1] is described as follows: TOX21_p53_BLA_p2_viability: Viability Assessment in the Tox21 HCT-116 p53 Agonism Beta-lactamase Assay, Phase 2 (AID 2283591; active means hit-call score of the fitted dose curve at least 0.9, where 1 is the maximum;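 further: actives lower the ATP signal meaning cytotoxicity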). The method in brief: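 Cytotoxicity readout: CellTiter-Glo ATP luminescence, 30 min at room temperature, after the beta-lactamase read. Cells were HCT116 exposed 16 h at 37C to compounds pin-transferred at 217-fold dilution from DMSO stocks.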

For assay [2], the target named is Cellular tumor antigen p53 (Homo sapiens) (UniProt P04637). As to the kind of experiment: TOX21_p53_BLA_p2_ratio: Tox21 HCT-116 p53 Agonism Beta-lactamase Assay, Ratio, Phase 2 (AID 2283592; active means hit-call score of the fitted dose curve at least 0.9, where 1 is the maximum). The method in brief: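 First, HCT116 reporter cells settle for 5 h at 37C. Next, DMSO compound solutions are pinned in (217-fold dilution) and left 16 h. Finally, CCF4-AM substrate is loaded 2 h at room temperature and the 460/530 nm ratio read.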

Assay [3] in a line: TOX21_p53_BLA_p3_viability: Viability Assessment in the Tox21 HCT-116 p53 Agonism Beta-lactamase Assay, Phase 3 (AID 2283593; active means hit-call score of the fitted dose curve at least 0.9, where 1 is the maximum;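 further: cells exposed to compound for 16 h before reading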). The method in brief: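 Cellular ATP was quantified by CellTiter-Glo luminescence, read after 30 min at room temperature. Beforehand, HCT116 cells (4000/well) received compound 5 h post-seeding, 217-fold diluted from DMSO, then incubated 16 h at 37C.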

In assay [4] the target is Cellular tumor antigen p53 (Homo sapiens) (UniProt P04637). The assay can be described thus: TOX21_p53_BLA_p3_ratio: Tox21 HCT-116 p53 Agonism Beta-lactamase Assay, Ratio, Phase 3 (AID 2283596; active means hit-call score of the fitted dose curve at least 0.9, where 1 is the maximum). Summed up:
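Cells were seeded at 4000/well, rested 5 h at 37C, then dosed with DMSO compound solutions (217-fold dilution) for 16 h. CCF4-AM substrate was loaded for 2 h at room temperature, and the 460/530 nm emission ratio was fitted for gain of signal versus DMSO.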

For assay [5] the target is unchanged. As to the kind of experiment: TOX21_p53_BLA_p5_ratio: Tox21 HCT-116 p53 Agonism Beta-lactamase Assay, Ratio, Phase 5 (AID 2283599; active means hit-call score of the fitted dose curve at least 0.9, where 1 is the maximum). Summed up: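 Beta-lactamase reporter ratio (blue 460 nm over green 530 nm, 405 nm excitation) after 2 h CCF4-AM loading, in HCT-116 cells exposed 16 h at 37 C to compounds pinned at 217-fold dilution. Increases relative to DMSO baseline scored.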

A short description of assay [6]: TOX21_p53_BLA_p5_viability: Viability Assessment in the Tox21 HCT-116 p53 Agonism Beta-lactamase Assay, Phase 5 (AID 2283600; active means hit-call score of the fitted dose curve at least 0.9, where 1 is the maximum). Summed up: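 Decreased CellTiter-Glo luminescence denotes lost viability. Exposure: 16 h at 37C, 5% CO2, with compounds from DMSO stocks diluted 217-fold in wells of 4000 cells.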
The target of assay [7] is Cellular tumor antigen p53 (Homo sapiens) (UniProt P04637). As to the kind of experiment: TOX21_p53_BLA_p4_ratio: Tox21 HCT-116 p53 Agonism Beta-lactamase Assay, Ratio, Phase 4 (AID 2283601; active means hit-call score of the fitted dose curve at least 0.9, where 1 is the maximum). The method in brief:
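Signal is the blue/green (460nm/530nm) ratio of cleaved versus uncleaved CCF4-AM substrate, read after 2 h substrate loading. Cells were HCT116 carrying the p53-responsive beta-lactamase reporter, dosed 16 h at 37C, 5% CO2; CellTiter-Glo measured in parallel.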

A short description of assay [8]: CCTE_Shafer_MEA_dev_firing_rate_mean: CCTE's Neural Network Formation Assay for Mean Firing Rate, Shafer Lab (AID 2284031).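 Further: curve fitted for loss of firing so AC50 reflects decreased mean firing rate.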 Summed up: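 Extracellular spike frequency, AUC over DIV 5–12 recordings, in rat cortical neuron MEA cultures dosed from plating; loss direction vs DMSO.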
Assay [9] can be described thus: CCTE_Shafer_MEA_dev_per_burst_spike_percent: CCTE's Neural Network Formation Assay for Percent of Spikes in a Burst, Shafer Lab (AID 2284032).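 Further: fitted as a decrease in burst spike percentage below DMSO baseline.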 The method in brief:
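Value is trapezoidal AUC over recordings on days 5, 7, 9 and 12 of the well-mean fraction of spikes falling in single-electrode bursts; rat cortical cultures exposed continuously from plating, treatment renewed DIV 5 and 9, fitted downward against DMSO.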

A short description of assay [10]: CCTE_Shafer_MEA_dev_active_electrodes_number: CCTE's Neural Network Formation Assay for Number of Active Electrodes, Shafer Lab (AID 2284040; active means hit-call score of the fitted dose curve at least 0.9, where 1 is the maximum;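 further: potency for loss of active electrodes versus DMSO so lower counts are hits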). Summed up:
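Developing rat cortical networks on MEAs, exposed DIV 0–12. Value is the AUC of active-electrode counts (≥5 spikes/min) from days 5, 7, 9, 12, relative to DMSO.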

Assay [11] is described as follows: CCTE_Shafer_MEA_dev_burst_rate: CCTE's Neural Network Formation Assay for Burst Rate, Shafer Lab (AID 2284042).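 Further: potency for loss of burst rate below DMSO control.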 The method in brief:
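Rat primary cortical cultures on PEI/laminin MEA; compound from plating, re-dosed at DIV 5, 9 media change. Single-electrode bursts/recording length, well mean of active electrodes; AUC over DIV 5–12 recordings; loss-of-signal vs DMSO.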

Assay [12] in a line: CCTE_Shafer_MEA_dev_bursting_electrodes_number: CCTE's Neural Network Formation Assay for Number of Bursting Electrodes, Shafer Lab (AID 2284043; active means hit-call score of the fitted dose curve at least 0.9, where 1 is the maximum;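 further: potency is for loss of bursting electrodes relative to DMSO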). Summed up:
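Number of electrodes reaching ≥1 burst every 2 min was recorded at DIV 5, 7, 9 and 12 and collapsed as trapezoidal area under the curve. Cultures were rat cortical neurons on MEA plates, dosed continuously from plating with medium and treatment refreshed on DIV 5 and 9.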

Assay [13] is described as follows: CCTE_Shafer_MEA_dev_burst_duration_mean: CCTE's Neural Network Formation Assay for Mean Burst Duration, Shafer Lab (AID 2284045).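 Further: curve fitted for loss meaning shorter burst duration than DMSO.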 The method in brief: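 Mean single-electrode burst duration (first to last spike), averaged over bursting electrodes per well, then integrated as area-under-curve across recordings at days 5, 7, 9 and 12. Rat cortical cultures on MEAs, compound present from plating, refreshed at feeds.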

Assay [14] is described as follows: CCTE_Shafer_MEA_dev_interburst_interval_mean: CCTE's Neural Network Formation Assay for Mean Interburst Interval, Shafer Lab (AID 2284046).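 Further: well-mean interburst interval of bursting electrodes as AUC over four recording days; curve fitted for decrease in interburst interval relative to DMSO.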 The method in brief: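 Rat cortical neurons, 1.5 x 10^5 cells/well, 48-well MEA; compound from day 0 through DIV 12, media and treatment renewed DIV 5/9. Recordings DIV 5, 7, 9, 12; well-mean interburst interval → trapezoidal AUC, loss direction vs DMSO.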

Assay [15] can be described thus: CCTE_Shafer_MEA_dev_inter_network_spike_interval_mean: CCTE's Neural Network Formation Assay for Mean Inter-network Spike Interval, Shafer Lab (AID 2284047).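 Further: potency for a decrease in mean inter-network spike interval below DMSO.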 Summed up: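 Primary rat cortical neurons on PEI-coated 48-well MEAs (16 electrodes/well) were exposed from plating day 0 to DIV 12, with dosing renewed at DIV 5 and 9. Recordings at DIV 5, 7, 9, 12 were collapsed by trapezoidal AUC, loss-of-signal fit vs DMSO.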

Assay [16] is described as follows: CCTE_Shafer_MEA_dev_network_spike_number: CCTE's Neural Network Formation Assay for Number of Network Spikes, Shafer Lab (AID 2284048).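 Further: synchronized bursts across electrodes counted on days 5 7 9 12 and integrated as AUC; fit as a loss of signal meaning fewer network spikes than DMSO.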 Summed up: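 Number of network spikes (coordinated firing across electrodes) recorded on days 5, 7, 9 and 12 and summarised as area under the curve. Rat cortical cultures on MEA, continuous compound exposure with full medium/treatment exchange at DIV 5 and 9.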

Assay [17] can be described thus: CCTE_Shafer_MEA_dev_network_spike_peak: CCTE's Neural Network Formation Assay for Mean Number of Electrodes in Network Spike, Shafer Lab (AID 2284049).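 Further: fitted for loss of signal meaning fewer electrodes in network spikes than DMSO.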 The method in brief: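 Rat cortical primary culture, 1.5 x 10^5 cells/well, 48-well MEA (16 electrodes/well). Dosing day 0 through DIV 12, full media/compound exchange DIV 5, 9. AxIS adaptive spike detection; AUC over days 5/7/9/12; loss-of-signal vs DMSO.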

Assay [18] is described as follows: CCTE_Shafer_MEA_dev_spike_duration_mean: CCTE's Neural Network Formation Assay for Mean Spike Duration, Shafer Lab (AID 2284051).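 Further: potency for a decrease in mean network spike duration versus DMSO.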 Summed up:
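Rat cortical primary cultures, 48-well MEA (16 electrodes/well); compound from plating, renewed DIV 5, 9. Network spike duration (AxIS adaptive detector) recorded DIV 5/7/9/12, combined as trapezoidal AUC; loss direction vs DMSO.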

Assay [19] can be described thus: CCTE_Shafer_MEA_dev_network_spike_duration_std: CCTE's Neural Network Formation Assay for Standard Deviation of Network Spike Duration, Shafer Lab (AID 2284052).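 Further: hits are decreases in network spike duration SD versus DMSO vehicle.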 The method in brief:
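Rat cortical cultures, 1.5 x 10^5 cells/well, exposed continuously from plating to DIV 12 with media/compound renewal at DIV 5, 9. Spontaneous activity recorded DIV 5/7/9/12, AxIS adaptive spike detector; AUC across days; negative direction vs DMSO.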

Assay [20] in a line: CCTE_Shafer_MEA_dev_per_network_spike_spike_number_mean: CCTE's Neural Network Formation Assay for Mean Number of Spikes in a Network Spike, Shafer Lab (AID 2284053).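 Further: fitted as decrease in spikes per network spike relative to DMSO.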 Summed up:
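Rat cortical primary cultures on 48-well MEA; compound from day 0, re-dosed with full media change DIV 5, 9. Recorded DIV 5, 7, 9, 12; spikes in 0.05 s window at network-spike peak ÷ total network spikes; AUC; loss vs DMSO.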

Sequence of Cellular tumor antigen p53 (Homo sapiens) (P04637 whole entry, looked up): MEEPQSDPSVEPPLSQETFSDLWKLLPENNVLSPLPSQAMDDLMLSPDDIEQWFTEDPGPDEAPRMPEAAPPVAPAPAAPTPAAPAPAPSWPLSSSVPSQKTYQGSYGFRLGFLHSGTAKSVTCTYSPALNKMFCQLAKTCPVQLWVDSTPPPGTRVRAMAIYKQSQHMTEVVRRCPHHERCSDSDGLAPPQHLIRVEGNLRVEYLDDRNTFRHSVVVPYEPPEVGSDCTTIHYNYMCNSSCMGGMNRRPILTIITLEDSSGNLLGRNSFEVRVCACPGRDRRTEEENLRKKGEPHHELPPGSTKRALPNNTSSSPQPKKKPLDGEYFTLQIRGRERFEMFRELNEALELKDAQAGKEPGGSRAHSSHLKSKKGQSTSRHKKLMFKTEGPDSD

As a reminder, the AC50 is the concentration giving half of the maximal activity seen. As to `CCC[CH2][Sn]([CH2]CCC)([CH2]CCC)[O][Sn]([CH2]CCC)([CH2]CCC)[CH2]CCC`, the AC50 in assay [1] was 708 nM (active); in [3] it was 236 nM (active); in assay [4], 348 nM (active); in [5], 2030 nM (active); in assay [6] it was 1370 nM (active); in [7], 2220 nM (active). Also, the AC50 is 24.5 nM (active) in assay [8]; 34.2 nM (active) in [9]; 42.9 nM (active) in [10]; 29.1 nM (active) in assay [11]; 37.8 nM (active) in assay [12]; 34 nM (active) in assay [13]. Further, the AC50 was 76.2 nM (active) in [14]; 31.5 nM (active) in assay [15]; 56.4 nM (active) in assay [16]; 45.7 nM (active) in assay [17]; 30.8 nM (active) in [18]; 31.2 nM (active) in [19]. Further, in assay [20], the AC50 was 29 nM (active). The outcome in assay [2] was inactive.

The record behind these values is PubChem BioAssay (EPA / NIEHS).
